# Measured values published in PMC7862700, “An all-to-all approach to the identification of sequence-specific readers for epigenetic DNA modifications on cytosine”.
# Key:
# Experiment in all cases: DAPPL (digital affinity profiling via proximity ligation, sequencing); 10 mM Tris-HCl pH 7.5, 50 mM NaCl, 1 mM DTT, 4% glycerol, room temperature, 30 min; GST-TFs on glutathione beads, 16-mer random dsDNA library, 0.1% formaldehyde crosslink after washing; high values mean tight binding
# [1] = target: T1, FEV (Homo sapiens, UniProt Q99581 1-238); conditions: protein: recombinant; tags: N-terminal GST; dsDNA, one strand shown
# T1 sequence: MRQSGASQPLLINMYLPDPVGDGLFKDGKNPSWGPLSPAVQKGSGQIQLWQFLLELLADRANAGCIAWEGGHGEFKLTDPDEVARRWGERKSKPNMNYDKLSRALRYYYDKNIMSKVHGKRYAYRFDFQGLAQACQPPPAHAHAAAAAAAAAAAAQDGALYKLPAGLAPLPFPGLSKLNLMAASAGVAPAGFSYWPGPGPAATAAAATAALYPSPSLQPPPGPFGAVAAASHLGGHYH
# Procedure, shortened: (§1)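 Sequencing on an Illumina NextSeq500 followed washing, crosslinking with 0.1% formaldehyde, proximity ligation (BsaI/T4 ligase, 1 h, 37 °C) and PCR amplification of pools that had been incubated for 30 min at room temperature with 200 nmole of a random double-stranded 16-mer DNA library in Tris/NaCl/DTT/glycerol buffer. Each pool held DNA-barcoded human transcription factors, expressed in yeast as GST fusions and captured on glutathione beads, plus a tag-only sample. Binding signal is a hexamer's read frequency for a factor divided by its frequency in the tag-only sample.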
# [2] = target: ETV5 (Homo sapiens, UniProt P41161 1-510); conditions: protein: recombinant; tags: N-terminal GST; dsDNA, one strand shown
# Procedure, shortened: as §1
# [3] = target: HSF1 (Homo sapiens, UniProt Q00613 1-529); conditions: protein: recombinant; tags: N-terminal GST; chain copies: 3; dsDNA, one strand shown
# Procedure, shortened: as §1
# [4] = target: T2, SPIC (Homo sapiens, UniProt Q8N5J4 1-248); conditions: protein: recombinant; tags: N-terminal GST; dsDNA, one strand shown
# T2 sequence: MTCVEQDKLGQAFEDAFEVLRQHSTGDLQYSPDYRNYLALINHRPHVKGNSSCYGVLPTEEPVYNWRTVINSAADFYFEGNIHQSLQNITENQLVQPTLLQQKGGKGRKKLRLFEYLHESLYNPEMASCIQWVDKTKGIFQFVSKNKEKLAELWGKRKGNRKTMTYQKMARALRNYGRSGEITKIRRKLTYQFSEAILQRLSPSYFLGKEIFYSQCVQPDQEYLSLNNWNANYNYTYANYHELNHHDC
# Procedure, shortened: as §1
# [5] = target: ELF4 (Homo sapiens, UniProt Q99607 1-663); conditions: protein: recombinant; tags: N-terminal GST; dsDNA, one strand shown
# Procedure, shortened: as §1
# [6] = target: T3, ELK4 (Homo sapiens, UniProt P28324-2 1-405); conditions: protein: recombinant; tags: N-terminal GST; dsDNA, one strand shown
# T3 sequence: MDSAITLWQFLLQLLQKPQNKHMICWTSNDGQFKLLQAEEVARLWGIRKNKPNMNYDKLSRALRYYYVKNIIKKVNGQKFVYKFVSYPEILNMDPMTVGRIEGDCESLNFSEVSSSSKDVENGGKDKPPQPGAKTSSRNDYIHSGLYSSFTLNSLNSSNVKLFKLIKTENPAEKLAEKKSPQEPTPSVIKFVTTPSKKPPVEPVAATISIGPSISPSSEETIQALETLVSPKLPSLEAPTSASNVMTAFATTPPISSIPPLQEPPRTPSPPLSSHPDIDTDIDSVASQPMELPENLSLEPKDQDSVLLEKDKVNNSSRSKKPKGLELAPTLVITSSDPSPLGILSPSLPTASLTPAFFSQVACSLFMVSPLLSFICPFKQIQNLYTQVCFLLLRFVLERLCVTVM
# Procedure, shortened: as §1
# [7] = target: T4, ETV2 (Homo sapiens, UniProt O00321 1-342); conditions: protein: recombinant; tags: N-terminal GST; dsDNA, one strand shown
# T4 sequence: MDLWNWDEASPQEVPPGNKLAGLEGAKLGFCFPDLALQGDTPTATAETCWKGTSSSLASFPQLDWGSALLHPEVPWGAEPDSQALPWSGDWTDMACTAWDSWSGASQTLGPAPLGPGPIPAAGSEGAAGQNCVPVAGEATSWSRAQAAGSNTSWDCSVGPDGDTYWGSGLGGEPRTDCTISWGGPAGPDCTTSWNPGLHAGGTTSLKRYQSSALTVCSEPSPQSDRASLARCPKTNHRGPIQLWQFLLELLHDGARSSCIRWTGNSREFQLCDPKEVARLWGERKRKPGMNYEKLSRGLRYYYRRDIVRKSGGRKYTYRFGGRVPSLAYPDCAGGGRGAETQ
# Procedure, shortened: as §1
# [8] = target: T5, ELF3 (Homo sapiens, UniProt P78545 1-371); conditions: protein: recombinant; tags: N-terminal GST; dsDNA, one strand shown
# T5 sequence: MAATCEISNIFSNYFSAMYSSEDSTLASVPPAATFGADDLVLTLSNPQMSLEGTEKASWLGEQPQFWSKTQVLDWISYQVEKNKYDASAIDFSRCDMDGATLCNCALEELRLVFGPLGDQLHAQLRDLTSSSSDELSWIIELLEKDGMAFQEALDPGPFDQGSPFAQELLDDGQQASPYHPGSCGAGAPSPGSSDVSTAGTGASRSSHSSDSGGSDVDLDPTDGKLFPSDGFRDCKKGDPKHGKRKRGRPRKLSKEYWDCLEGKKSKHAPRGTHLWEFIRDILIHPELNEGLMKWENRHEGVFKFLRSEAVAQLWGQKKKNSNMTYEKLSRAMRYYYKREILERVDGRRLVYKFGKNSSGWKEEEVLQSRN
# Procedure, shortened: as §1
# [9] = target: ETV1 (Homo sapiens, UniProt P50549 1-477); conditions: protein: recombinant; tags: N-terminal GST; dsDNA, one strand shown
# Procedure, shortened: as §1
# [10] = target: T6, ERF (Homo sapiens, UniProt P50548 1-548); conditions: protein: recombinant; tags: N-terminal GST; dsDNA, one strand shown
# T6 sequence: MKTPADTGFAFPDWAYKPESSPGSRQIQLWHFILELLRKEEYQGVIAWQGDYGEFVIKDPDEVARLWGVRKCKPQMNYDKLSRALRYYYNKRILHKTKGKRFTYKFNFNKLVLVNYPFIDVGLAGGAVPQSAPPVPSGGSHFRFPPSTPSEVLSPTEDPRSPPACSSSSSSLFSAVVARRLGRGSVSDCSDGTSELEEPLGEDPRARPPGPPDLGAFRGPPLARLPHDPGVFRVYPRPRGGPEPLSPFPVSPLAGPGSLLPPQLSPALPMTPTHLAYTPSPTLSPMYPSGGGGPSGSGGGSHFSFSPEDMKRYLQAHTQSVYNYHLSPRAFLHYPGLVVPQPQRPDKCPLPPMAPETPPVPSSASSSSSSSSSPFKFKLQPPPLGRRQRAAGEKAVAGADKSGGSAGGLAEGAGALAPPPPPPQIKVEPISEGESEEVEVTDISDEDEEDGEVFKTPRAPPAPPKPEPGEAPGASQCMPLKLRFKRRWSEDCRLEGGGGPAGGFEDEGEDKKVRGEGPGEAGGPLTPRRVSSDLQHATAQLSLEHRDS
# Procedure, shortened: as §1
# [11] = target: T7, ETV3L (Homo sapiens, UniProt Q6ZN32 1-361); conditions: protein: recombinant; tags: N-terminal GST; dsDNA, one strand shown
# T7 sequence: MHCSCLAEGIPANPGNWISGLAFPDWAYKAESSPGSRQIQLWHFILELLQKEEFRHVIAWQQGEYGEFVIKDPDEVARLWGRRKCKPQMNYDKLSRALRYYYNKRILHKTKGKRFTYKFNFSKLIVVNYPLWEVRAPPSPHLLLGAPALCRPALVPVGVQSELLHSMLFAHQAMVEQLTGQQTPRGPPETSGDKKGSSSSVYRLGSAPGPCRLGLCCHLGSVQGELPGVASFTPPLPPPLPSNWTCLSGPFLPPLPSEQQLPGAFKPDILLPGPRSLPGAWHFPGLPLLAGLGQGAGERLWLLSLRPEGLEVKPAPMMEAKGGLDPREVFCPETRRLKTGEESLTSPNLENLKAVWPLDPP
# Procedure, shortened: as §1
# [12] = target: T8, ETS2 (Homo sapiens, UniProt P15036 1-469); conditions: protein: recombinant; tags: N-terminal GST; dsDNA, one strand shown
# T8 sequence: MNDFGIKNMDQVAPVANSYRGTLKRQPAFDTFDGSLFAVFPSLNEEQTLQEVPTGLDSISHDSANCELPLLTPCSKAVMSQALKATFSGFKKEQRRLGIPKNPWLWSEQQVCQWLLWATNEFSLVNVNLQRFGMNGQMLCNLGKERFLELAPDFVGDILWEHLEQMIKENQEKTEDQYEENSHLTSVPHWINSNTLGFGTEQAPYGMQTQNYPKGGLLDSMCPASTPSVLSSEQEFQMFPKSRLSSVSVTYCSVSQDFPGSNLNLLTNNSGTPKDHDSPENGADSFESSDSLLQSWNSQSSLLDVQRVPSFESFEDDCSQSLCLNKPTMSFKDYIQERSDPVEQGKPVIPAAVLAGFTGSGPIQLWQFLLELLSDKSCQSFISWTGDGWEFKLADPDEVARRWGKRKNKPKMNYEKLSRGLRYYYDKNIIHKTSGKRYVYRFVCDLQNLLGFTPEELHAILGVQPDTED
# Procedure, shortened: as §1
# [13] = target: T9, SPDEF (Homo sapiens, UniProt O95238 1-335); conditions: protein: recombinant; tags: N-terminal GST; dsDNA, one strand shown
# T9 sequence: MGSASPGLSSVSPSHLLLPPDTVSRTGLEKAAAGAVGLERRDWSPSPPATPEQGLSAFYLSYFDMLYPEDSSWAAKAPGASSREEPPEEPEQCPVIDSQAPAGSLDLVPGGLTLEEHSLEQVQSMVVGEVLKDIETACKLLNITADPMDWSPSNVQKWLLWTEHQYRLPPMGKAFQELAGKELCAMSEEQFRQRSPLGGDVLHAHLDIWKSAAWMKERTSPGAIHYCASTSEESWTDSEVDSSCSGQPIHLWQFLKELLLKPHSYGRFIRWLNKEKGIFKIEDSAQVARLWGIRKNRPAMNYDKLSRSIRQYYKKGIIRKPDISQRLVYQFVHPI
# Procedure, shortened: as §1
# [14] = target: T10, ETV7 (Homo sapiens, UniProt Q9Y603 1-341); conditions: protein: recombinant; tags: N-terminal GST; dsDNA, one strand shown
# T10 sequence: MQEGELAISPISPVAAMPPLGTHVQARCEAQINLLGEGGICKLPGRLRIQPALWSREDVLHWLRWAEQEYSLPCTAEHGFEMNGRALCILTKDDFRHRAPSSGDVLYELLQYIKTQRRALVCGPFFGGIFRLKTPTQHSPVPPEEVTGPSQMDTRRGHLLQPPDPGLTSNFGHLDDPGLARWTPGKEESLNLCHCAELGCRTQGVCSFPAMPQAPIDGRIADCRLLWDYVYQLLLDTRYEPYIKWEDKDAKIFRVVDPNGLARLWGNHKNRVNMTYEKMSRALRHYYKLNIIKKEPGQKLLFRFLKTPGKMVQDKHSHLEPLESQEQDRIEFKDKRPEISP
# Procedure, shortened: as §1
# [15] = target: T11, ELF5 (Homo sapiens, UniProt Q9UKW6-2 1-255); conditions: protein: recombinant; tags: N-terminal GST; dsDNA, one strand shown
# T11 sequence: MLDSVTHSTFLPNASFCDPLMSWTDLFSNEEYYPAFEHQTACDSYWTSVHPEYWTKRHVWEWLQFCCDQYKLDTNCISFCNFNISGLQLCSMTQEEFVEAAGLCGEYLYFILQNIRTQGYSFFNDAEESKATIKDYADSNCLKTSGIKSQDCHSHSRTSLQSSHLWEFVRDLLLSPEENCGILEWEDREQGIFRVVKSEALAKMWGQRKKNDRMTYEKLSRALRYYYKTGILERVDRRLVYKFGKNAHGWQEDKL
# Procedure, shortened: as §1
# [16] = target: T12, ETV3 (Homo sapiens, UniProt P41162-2 1-143); conditions: protein: recombinant; tags: N-terminal GST; dsDNA, one strand shown
# T12 sequence: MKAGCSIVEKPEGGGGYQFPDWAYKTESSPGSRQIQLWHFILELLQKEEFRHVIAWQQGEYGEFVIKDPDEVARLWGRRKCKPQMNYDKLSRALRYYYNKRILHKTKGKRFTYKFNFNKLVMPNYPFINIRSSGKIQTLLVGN
# Procedure, shortened: as §1
# [17] = target: ETV6 (Homo sapiens, UniProt P41212 1-452); conditions: protein: recombinant; tags: N-terminal GST; dsDNA, one strand shown
# Procedure, shortened: as §1
# Sequence of ETV1 (P50549 whole entry): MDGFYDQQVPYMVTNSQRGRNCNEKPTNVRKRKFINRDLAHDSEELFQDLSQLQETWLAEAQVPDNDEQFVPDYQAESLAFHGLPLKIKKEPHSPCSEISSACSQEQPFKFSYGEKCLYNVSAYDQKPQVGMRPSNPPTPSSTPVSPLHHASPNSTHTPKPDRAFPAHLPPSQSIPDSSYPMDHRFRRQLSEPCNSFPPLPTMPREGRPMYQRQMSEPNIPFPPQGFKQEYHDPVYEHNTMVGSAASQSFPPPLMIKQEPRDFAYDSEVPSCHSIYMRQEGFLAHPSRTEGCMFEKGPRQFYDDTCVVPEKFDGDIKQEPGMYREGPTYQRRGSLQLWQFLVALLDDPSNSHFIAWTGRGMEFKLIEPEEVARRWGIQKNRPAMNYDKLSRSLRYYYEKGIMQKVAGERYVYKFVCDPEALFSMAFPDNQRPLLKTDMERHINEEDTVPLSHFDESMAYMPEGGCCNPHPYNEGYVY
# Sequence of ETV5 (P41161 whole entry): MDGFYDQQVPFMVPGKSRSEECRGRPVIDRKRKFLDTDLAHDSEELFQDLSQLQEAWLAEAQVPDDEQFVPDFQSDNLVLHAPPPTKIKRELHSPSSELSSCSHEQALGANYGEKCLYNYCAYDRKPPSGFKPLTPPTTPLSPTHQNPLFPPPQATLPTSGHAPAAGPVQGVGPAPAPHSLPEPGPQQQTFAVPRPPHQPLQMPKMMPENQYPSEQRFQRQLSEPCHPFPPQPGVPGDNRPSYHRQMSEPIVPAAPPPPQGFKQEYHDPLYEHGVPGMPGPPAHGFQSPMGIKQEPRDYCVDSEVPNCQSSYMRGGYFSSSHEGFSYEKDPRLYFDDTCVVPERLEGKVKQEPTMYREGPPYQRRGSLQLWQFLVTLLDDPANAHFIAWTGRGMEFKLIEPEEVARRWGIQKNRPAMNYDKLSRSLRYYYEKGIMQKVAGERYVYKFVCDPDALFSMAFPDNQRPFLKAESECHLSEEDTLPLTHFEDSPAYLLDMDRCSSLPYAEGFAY
# Sequence of ETV6 (P41212 whole entry): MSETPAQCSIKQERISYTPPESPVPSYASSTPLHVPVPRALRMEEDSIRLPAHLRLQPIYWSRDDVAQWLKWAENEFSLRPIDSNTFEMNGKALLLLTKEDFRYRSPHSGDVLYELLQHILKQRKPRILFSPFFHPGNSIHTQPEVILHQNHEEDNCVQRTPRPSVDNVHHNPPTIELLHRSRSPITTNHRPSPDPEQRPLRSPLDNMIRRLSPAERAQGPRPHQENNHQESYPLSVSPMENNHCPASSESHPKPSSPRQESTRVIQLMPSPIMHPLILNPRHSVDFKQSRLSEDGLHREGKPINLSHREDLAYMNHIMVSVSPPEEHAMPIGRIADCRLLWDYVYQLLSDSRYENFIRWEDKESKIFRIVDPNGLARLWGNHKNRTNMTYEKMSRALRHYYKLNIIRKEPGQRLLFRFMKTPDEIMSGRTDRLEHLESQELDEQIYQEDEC
# Sequence of ELF4 (Q99607 whole entry): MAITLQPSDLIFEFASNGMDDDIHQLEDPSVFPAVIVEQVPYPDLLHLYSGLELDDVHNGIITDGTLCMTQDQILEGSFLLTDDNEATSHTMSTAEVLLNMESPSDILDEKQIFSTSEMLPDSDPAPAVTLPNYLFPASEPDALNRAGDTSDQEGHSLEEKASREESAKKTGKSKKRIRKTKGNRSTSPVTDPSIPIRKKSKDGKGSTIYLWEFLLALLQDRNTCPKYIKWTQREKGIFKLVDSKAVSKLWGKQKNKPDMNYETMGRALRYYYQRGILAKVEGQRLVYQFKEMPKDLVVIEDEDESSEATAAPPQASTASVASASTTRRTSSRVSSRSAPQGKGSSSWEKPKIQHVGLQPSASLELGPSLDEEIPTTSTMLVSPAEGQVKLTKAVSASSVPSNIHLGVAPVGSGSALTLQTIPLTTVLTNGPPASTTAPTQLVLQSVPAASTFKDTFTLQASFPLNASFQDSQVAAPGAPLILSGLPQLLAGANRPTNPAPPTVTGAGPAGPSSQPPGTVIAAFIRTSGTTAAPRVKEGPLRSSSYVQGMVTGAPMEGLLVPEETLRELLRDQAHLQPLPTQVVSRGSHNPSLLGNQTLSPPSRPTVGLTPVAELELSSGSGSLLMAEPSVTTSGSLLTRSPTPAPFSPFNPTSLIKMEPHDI
# Sequence of HSF1 (Q00613 whole entry): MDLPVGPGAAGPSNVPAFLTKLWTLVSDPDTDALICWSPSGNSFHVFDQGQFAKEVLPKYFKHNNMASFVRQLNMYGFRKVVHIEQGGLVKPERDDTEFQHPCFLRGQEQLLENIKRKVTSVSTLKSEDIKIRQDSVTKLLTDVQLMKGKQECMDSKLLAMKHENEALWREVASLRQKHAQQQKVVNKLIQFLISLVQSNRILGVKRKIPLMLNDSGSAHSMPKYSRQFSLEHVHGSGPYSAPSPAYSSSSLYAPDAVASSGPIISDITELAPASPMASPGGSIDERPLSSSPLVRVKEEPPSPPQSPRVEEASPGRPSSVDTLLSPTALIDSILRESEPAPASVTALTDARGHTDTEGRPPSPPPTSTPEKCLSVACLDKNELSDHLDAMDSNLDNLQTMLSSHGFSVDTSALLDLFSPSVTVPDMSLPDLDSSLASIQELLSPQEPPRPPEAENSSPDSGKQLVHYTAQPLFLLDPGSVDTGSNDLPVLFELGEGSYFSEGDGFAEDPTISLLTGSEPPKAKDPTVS
sequence,measurement,setting,value
AGATGC,binding signal,[1],"1.05 fold enrichment (6-mer frequency, TF over GST control)"
same,binding signal,[2],"1.09 fold enrichment (6-mer frequency, TF over GST control)"
same,binding signal,[3],"1.1 fold enrichment (6-mer frequency, TF over GST control)"
same,binding signal,[4],"1.11 fold enrichment (6-mer frequency, TF over GST control)"
same,binding signal,[5],"1.1 fold enrichment (6-mer frequency, TF over GST control)"
same,binding signal,[6],"1.29 fold enrichment (6-mer frequency, TF over GST control)"
same,binding signal,[7],"1.01 fold enrichment (6-mer frequency, TF over GST control)"
same,binding signal,[8],"1.09 fold enrichment (6-mer frequency, TF over GST control)"
same,binding signal,[9],"1.05 fold enrichment (6-mer frequency, TF over GST control)"
same,binding signal,[10],"1.23 fold enrichment (6-mer frequency, TF over GST control)"
same,binding signal,[11],"1.09 fold enrichment (6-mer frequency, TF over GST control)"
same,binding signal,[12],"1.09 fold enrichment (6-mer frequency, TF over GST control)"
same,binding signal,[13],"1.03 fold enrichment (6-mer frequency, TF over GST control)"
same,binding signal,[14],"1.03 fold enrichment (6-mer frequency, TF over GST control)"
same,binding signal,[15],"1.12 fold enrichment (6-mer frequency, TF over GST control)"
same,binding signal,[16],"1.06 fold enrichment (6-mer frequency, TF over GST control)"
same,binding signal,[17],"1.04 fold enrichment (6-mer frequency, TF over GST control)"
